Measured values as given in the supplement of paper PMC13380429.

Key:
[1] = system: Vero E6 infected with SARS-CoV-2; test: morphology score (similarity to uninfected cells); higher = more like uninfected cells; details: 24 h
[2] = system: Vero E6 infected with SARS-CoV-2; test: SARS-CoV-2 infection rate relative to infected DMSO; higher = more infection, active = 60 or less; details: 24 h

Row | Compound | morphology score [1] | SARS-CoV-2 infection rate [2]
1 | CCCCC(F)(F)[C@@]1(O)CC[C@H]2[C@@H](CC(=O)[C@@H]2CCCCCCC(=O)O)O1 [lubiprostone] (10 µM) | 0.0116 | 107% (inactive)
2 | C/N=C(/NC#N)NCCSCc1csc(NC(=N)N)n1 [tiotidine] (10 µM) | 0.11 | 98% (inactive)
3 | CN1C(=O)COc2c(C(=O)NC3CN4CCC3CC4)cc(Cl)cc21 (configuration not stated) [azasetron] (10 µM) | 0.143 | 98% (inactive)
4 | C=C(NC(=O)C(=C)NC(=O)c1csc(C2=N[C@@H]3c4csc(n4)[C@H]4NC(=O)c5csc(n5)[C@H]([C@](C)(O)[C@@H](C)O)NC(=O)[C@H]5CSC(=N5)/C(=C/C)NC(=O)[C@H]([C@@H](C)O)NC(=O)c5csc(n5)[C@]3(CC2)NC(=O)[C@H](C)NC(=O)C(=C)NC(=O)[C@H](C)NC(=O)[C@H]([C@@H](C)CC)N[C@@H]2C=Cc3c([C@H](C)O)cc(nc3[C@H]2O)C(=O)O[C@@H]4C)n1)C(N)=O [thiostrepton] (10 µM) | 0.148 | 92.5% (inactive)
5 | CN1CCN(C(=O)O[C@H]2c3nccnc3C(=O)N2c2ccc(Cl)cn2)CC1 (10 µM) | -0.0495 | 108% (inactive)
6 | CC(C)C[C@@H](NC(=O)[C@H](C)NC(=O)CNC(=O)[C@@H](NC=O)C(C)C)C(=O)N[C@@H](C)C(=O)N[C@@H](C(=O)N[C@H](C(=O)N[C@@H](C(=O)N[C@@H](Cc1c[nH]c2ccccc12)C(=O)N[C@H](CC(C)C)C(=O)N[C@@H](Cc1c[nH]c2ccccc12)C(=O)N[C@H](CC(C)C)C(=O)N[C@@H](Cc1c[nH]c2ccccc12)C(=O)N[C@H](CC(C)C)C(=O)N[C@@H](Cc1c[nH]c2ccccc12)C(=O)NCCO)C(C)C)C(C)C)C(C)C [gramicidin] (10 µM) | -0.258 | 100% (inactive)
